The entries come from a sample that favours hits as a whole.
Shiga toxin inh = A qHTS for Small Molecule Inhibitors of Shiga Toxin | 290,000 tested, 9.2% active | Vero cells, Shiga toxin protein synthesis inhibition reporter | inhibition, % at 38.7 µM; in the data active = inhibition mostly above about 28%, no sharp cut-off; inactive = mostly below about 43%; note: 0% is about no effect
Giardia FBPA inh = qHTS Assay for Inhibitors of Fructose-1,6-bisphosphate Aldolase from Giardia Lamblia. purified Giardia FBPA. Potency, µM (top dose mostly 59.6 µM), for inactives: at the top dose activity, negative = inhibition, hits mostly inhibitors. 290,000 tested, 0.71% active. AID 2451, 2010; note: potency is the fitted concentration of half-maximal effect; % is set by controls: 0 for no effect and ±100 for the full control effect; nearly all actives have a fitted effect of over 55% in size
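40 nM FBPA preincubated 10 min at RT with compound (up to 57.5 uM final), then substrate plus GAPDH/TPI/NAD/arsenate coupling and diaphorase/resazurin added. Fluorescence read after 20 min at RT, 525/598 nm.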
LmPK inh = qHTS Assay for Inhibitors of Leishmania Mexicana Pyruvate Kinase (LmPK) | 290,000 tested, 0.37% active | Potency, µM (doses to about 57.5 µM), for inactives: at the top dose activity change, negative = inhibition, hits mostly inhibitors | purified LmPK, Kinase-Glo ATP luminescence, 1 h; note: potency is the fitted concentration of half-maximal effect; % is set by controls: 0 for no effect and ±100 for the full control effect
Target sequence (Q27686 whole entry, looked up): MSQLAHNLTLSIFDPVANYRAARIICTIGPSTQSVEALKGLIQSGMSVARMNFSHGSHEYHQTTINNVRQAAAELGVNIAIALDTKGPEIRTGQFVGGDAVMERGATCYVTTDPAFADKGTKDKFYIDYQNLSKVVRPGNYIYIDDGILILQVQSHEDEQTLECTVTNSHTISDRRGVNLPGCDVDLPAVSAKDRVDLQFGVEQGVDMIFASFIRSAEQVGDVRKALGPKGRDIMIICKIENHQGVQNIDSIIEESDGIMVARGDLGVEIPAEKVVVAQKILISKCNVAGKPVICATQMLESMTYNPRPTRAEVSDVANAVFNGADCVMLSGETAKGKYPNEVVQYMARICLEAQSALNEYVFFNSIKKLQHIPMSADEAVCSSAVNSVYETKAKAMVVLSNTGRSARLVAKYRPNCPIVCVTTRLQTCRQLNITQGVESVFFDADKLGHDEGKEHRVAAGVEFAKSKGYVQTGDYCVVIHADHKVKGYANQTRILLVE
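In 50 mM imidazole pH 7.2 with 7 mM MgCl2, LmPK (0.1 nM) turned over PEP (0.5 mM) and ADP (0.1 mM) for 1 h at room temperature. Luciferase read-out of ATP.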
Tb PYK inh = qHTS of Trypanosoma Brucei Inhibitors; pyruvate kinase (Trypanosoma brucei), Q57TT1; TbPYK enzyme, Kinase-Glo Plus ATP luminescence, 45 min; Potency, µM (series often up to 76.8 µM), for the others: top-dose activity, negative = inhibition, usual class: inhibitors; 410,000 tested, 0.12% active; AID 624173, 2012; note: potency is the fitted concentration of half-maximal effect; % is set by controls: 0 for no effect and ±100 for the full control effect; nearly all actives have a fitted effect of over 50% in size
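In this concentration-response screen, enzyme-free wells defined baseline while DMSO plates tracked drift. Each reaction combined TbPYK, substrate, compound and 130 uM ADP for 45 min at room temperature. Kinase-Glo Plus luminescence gave the signal.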
CHX counter = Cycloheximide Counterscreen for Small Molecule Inhibitors of Shiga Toxin. cell reporter, cycloheximide protein synthesis inhibition counterscreen. max response, %. 300,000 tested, 12% active. AID 2314, 2010; in the data active = max response mostly above about 13%, no sharp cut-off; inactive = mostly below about 14%; note: read at 38.3 µM for the half of the compounds with a filed dose; 0% is about no effect
Sm TGR block = qHTS Assay for the Inhibitors of Schistosoma Mansoni Peroxiredoxins; Potency, µM (top dose mostly 114 µM), for inactives: at the top dose activity change, negative = inhibition, hits mostly inhibitors; Schistosoma mansoni thioredoxin glutathione reductase (TGR), Q962Y6; 360,000 tested, 3% active; purified TGR, DTNB reduction, TNB absorbance 405 nm; AID 485364, 2010; note: potency is the fitted concentration of half-maximal effect; % is set by controls: 0 for no effect and ±100 for the full control effect; nearly all actives have a fitted effect of over 60% in size
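Kinetic colorimetric format: TGR-catalysed, NADPH-driven DTNB reduction monitored via TNB absorbance. Enzyme dispensed at 20 nM; compound exposure 15 min at room temperature before reaction start.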
Active calls of the source: *; ? = inconclusive; . = not tested or not shown; [ ] = dose if it differs, or a comment. Unless noted, calls come from the whole dose curve; as a rule, active = well fitted curve in the direction sought with a large enough effect; inconclusive = small, poorly fitted or top-dose-only effect, or another doubt; inactive = no such curve, though single readings can be large; an effect the other way counts as inactive or inconclusive.

SMILES	Shiga toxin inh	Giardia FBPA inh	LmPK inh	Tb PYK inh	CHX counter	Sm TGR block
Cc1ccc2nc(-c3cccc(NC(=O)c4ccco4)c3)[nH]c2c1	43.0*	-18.5%	?	-6.6%	50.1*	?
Nc1c(-c2nc(-c3cccs3)no2)nnn1-c1cccc(F)c1	.	.	.	1.5%	.	6.3%
NC(=O)C1(N2CCCCC2)CCN(C2CC(=O)N(Cc3cccs3)C2=O)CC1 (stereo not given)	17.5	5.5%	7.1%	-6.1%	-2.2	50.1µM*
COc1ccc(-c2noc(Cc3ccc(Cl)cc3)n2)cc1OC	8.0	-6.4%	-2.2%	1.9%	6.2	-2.2%
CCn1cc(C(=O)Nc2ccc3c(c2)OCCO3)c2cc(OC)c(OC)cc2c1=O	28.9	-20.1%	11.7%	-6.9%	11.6*	-1.4%
Cc1cccc(OCC(=O)Nc2nccs2)c1C	67.3*	7.5%	3.7%	7.9%	66.9*	1.1%
CC(=O)N(C)c1cccc(-c2ccc3nnc(C)n3n2)c1	-2.5	7.0%	1.1%	2.6%	-1.9	0.0%
Cc1cccc(C(=O)NNC(=O)/C=C/C(=O)O)c1	-6.4	2.1%	-13.1%	4.0%	2.0	?
COc1cccc(CCNC(=O)c2cnc3sc(N4CCOCC4)nn3c2=O)c1	.	.	.	3.3%	.	8.2%
COc1ccc2c(c1)oc(=O)c1c3ccccc3[nH]c21	56.5*	-6.4%	-29.2%	-2.0%	62.5*	.
COc1ccc(-c2nc(CS(=O)CC(=O)NCCc3ccc(Cl)cc3)c(C)o2)cc1OC (stereo not given)	.	.	.	-5.2%	.	?
Cc1[nH]c2ccccc2c1C(c1ccccn1)c1c(C)[nH]c2ccccc12	13.8	?	1.4%	2.8%	11.8	5.62µM*
Cc1ccc(C)c(OCCOCCn2c(-c3ccc(Br)cc3)nc3ccccc3c2=O)c1C	.	.	.	-0.4%	.	-0.9%
O=C(N/C=C/c1ccco1)NCc1ccccc1	54.6	-9.9%	2.5%	-36.9%	-1.0	25.1µM*
O=c1nc(Nc2ccccc2)sc2ccc([N+](=O)[O-])cc12	-5.6	-4.7%	3.3%	-4.2%	-7.9	-9.0%
COC(=O)c1ccccc1NC=C1C(=O)OC2(CCCCC2)OC1=O	-12.4	2.9%	-0.6%	1.6%	11.6	7.2%
CC(=Nc1cc(C(=O)c2ccccc2)ccc1N)C1=C(O)CC(C)(C)CC1=O	124.6*	?	-0.1%	-7.2%	29.2*	1.2%
COc1cc(C(=O)O/N=C(\N)c2ccccn2)cc(OC)c1OC	65.8*	6.4%	-2.3%	-6.3%	33.8*	-3.3%
COc1ccc(CC(=O)n2nc(-c3ccc(Cl)cc3)nc2NCc2ccco2)cc1	62.9	-0.7%	1.0%	3.7%	22.5*	-2.8%
CC(=O)c1cccc(NC(=O)Cn2c(=O)c(CNc3ccc(C)cc3)cc3cc4c(cc32)OCCO4)c1	.	.	.	-1.9%	.	-8.4%
COc1cccc2cc(C(N)=O)oc12	-20.0	-2.8%	0.0%	-0.9%	12.8	1.4%
Cc1cccc(NC(=O)c2ccc(C(=O)c3ccccc3)o2)c1	72.7*	-6.0%	-1.9%	3.3%	36.8*	.
CCc1ccc2c(c1)C(NC(C)=O)C(=O)N2CCN1CCOCC1 (stereo not given)	-2.3	29.9%	-6.5%	-22.6%	-0.8	89.1µM*
N#Cc1csc(CCNC(=O)c2ccccc2)n1	.	.	.	6.8%	.	.
COc1ccc(-c2cc(C(F)F)n3ncc(C(=O)N4CCc5ccccc54)c3n2)cc1	1.7	-0.7%	-1.1%	-10.4%	-1.4	11.2µM*
SMILES	Shiga toxin inh	Giardia FBPA inh	LmPK inh	Tb PYK inh	CHX counter	Sm TGR block
C/C(N[C@@H]1CSCC1O)=C1/C(=O)CC2[C@@H]1C2(C)C (stereo not given in full)	.	-9.9%	.	.	.	.
O=C1C=C(Nc2ccc(F)cc2)c2ccccc2C1=O	.	.	.	3.1%	.	-19.8%
Cn1c2ccccc2c(=O)c2ccc(C#CC3(O)CCCCC3)cc21	41.2*	-2.1%	0.9%	-1.8%	34.9*	-24.2%
Cn1c(=N)n(CC(=O)C(C)(C)C)c2ccccc21	148.1*	1.1%	-4.6%	-1.2%	27.0*	5.8%
Cc1cccc(C(=O)NCC(c2ccc3c(c2)OCO3)N2CCOCC2)c1 (stereo not given)	.	.	.	0.4%	.	25.1µM*
Cc1ccc(C)c(C(=O)Nc2nc3ccccc3[nH]2)c1	61.2*	-9.6%	3.3%	3.3%	23.7	3.9%
O=C(Nc1ccncc1)c1cccc(S(=O)(=O)N2CCCC2)c1	-6.1	-4.2%	5.3%	-5.8%	-1.1	5.3%
CC(C)Cc1cc(C(=O)NCc2cccnc2)no1	13.2	2.5%	9.8%	0.2%	25.4*	0.0%
Cc1nc(NC2CCCCC2)c2nc(-c3ccccc3)n(CCN(C)C)c2n1	.	0.6%	.	.	.	.
CN(C)C(=O)[C@H]1C[C@@H]1[C@H](NC(=O)OCc1ccccc1)c1ccccc1	.	7.3%	.	.	.	.
Cc1ccc(SCC(=O)NC(C)(C)C)cc1	133.0*	2.0%	-0.2%	3.7%	28.3*	1.1%
COc1cccc(-n2cnnc2SC(C)C(=O)NC2CCCC2)c1 (stereo not given)	.	.	.	-13.5%	.	50.1µM*
COc1ccccc1CNC(=O)CCCN1C(=O)CCn2nc(-c3cn(C)c4ccccc34)cc21	.	.	.	1.4%	.	4.1%
Cc1cccc(-c2nnc(C3CCN(S(=O)(=O)c4cccc(Cl)c4)CC3)o2)c1	.	.	.	?	.	-6.3%
CO/N=C(/C(=O)N[C@@H]1C(=O)N2C(C(=O)O)=CCS[C@H]12)c1csc(N)n1	.	.	.	-6.6%	.	.
CNc1nc(-c2ccc3c(c2)CCN3C(=O)c2ccccc2F)cs1	94.5*	-20.1%	-28.3%	0.6%	53.6*	-31.2%[57.1 µM]
CCN(c1ccc(NC(=O)c2ccc(Cl)nc2)cc1)C(C)C	37.9*	-8.8%	-5.0%	4.9%	24.0*	-0.4%
COc1ccc2nc(SCC(C)=O)c(C#N)cc2c1	115.6*	-11.1%	-4.7%	0.1%	35.6*	6.9%
CCOC(=O)CSc1nc2cc(OC)ccc2cc1C#N	116.2*	-3.9%	5.8%	-13.0%	22.1*	-16.7%
Cc1cc(C)n(-c2ccc(C(=O)Nc3ccc(N4CCOCC4)cc3)cc2)n1	12.9	0.3%	6.2%	-3.6%	6.3	7.2%
COc1ccc(C(=O)Nc2ccccn2)cc1	8.6	7.3%	0.5%	-1.0%	-4.4	-0.6%
CC(C)=CCC(C)(C)/C=N/NC(N)=O	2.1	-10.2%	2.3%	-1.2%	-2.7	0.0%
COc1ccc(Cl)cc1C(=O)NC1=NCCS1	23.2	-2.1%	0.7%	-1.7%	16.2*	2.3%
COc1cc(CC2C(=O)Nc3ccccc32)cc(C)c1O (stereo not given)	-4.5	-2.5%	0.1%	-6.1%	-1.0	39.8µM*
O=C(Nc1ccccc1C(F)(F)F)c1cc2ccccn2n1	.	.	.	-1.1%	.	2.3%

Screening data as filed in PubChem BioAssay.
